Ecoli rRNA inh – inhibitors of bacterial rRNA selective over humanized ribosomes | E. coli WT GFP vs humanized-ribosome RFP mutants, fluorescence, 24 h; stronger effect = lower value; DMSO median 0, no signal -100 | 350,000 compounds, 1.6% hits | GFP signal change (wild-type ribosome), % (concentration not given with the values);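 active = significant combined selectivity score with lowered wild-type GFP, culture density cut under 30%, mutant RFP and density less affected; inactive = any of these conditions unmet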
Wnt bcat act – Wnt/beta-catenin pathway activation; Wnt/beta-catenin reporter cell assay, activator, plate reader; 300,000 compounds, 1.2% hits; activation, % at 9.35 µM; in the data active = activation above about 30%, passing the limit was not always enough; inconclusive = no clear call, values can overlap the other calls;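 note: 0% = neutral control wells and 100% = positive control wells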
MITF TRPM1 HTS – MITF TRPM1 promoter activation in melanoma cells | SK-MEL-5 TRPM1-promoter luciferase, 24 h; % of positive control, neutral wells = 0 | activation, % at 12.5 µM | 300,000 compounds, 0.75% hits | AID 588334;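 active = mean activation of at least 80% with every replicate also reaching 80%; inconclusive = mean reaches 80% but some replicate falls short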;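 note: 0% = neutral control wells and 100% = parthenolide positive control wells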
esBAF inh – inhibitors of esBAF chromatin remodeling in mouse ES cells. Bmi1-luciferase knock-in reporter, 24 h; 100% = twice the neutral-well signal. reporter increase, % at 12.5 µM. 350,000 compounds, 2% hits; in the data active = activation above about 40%; inconclusive = no clear call, values can overlap the other calls;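 note: 0% = median of the plate's neutral control wells and 100% = double that signal; a rise in the Bmi1 reporter signal indicates esBAF inhibition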
AF4-AF9 inh – blocks AF4 peptide binding to human AF9. AlphaScreen, biotin-AF4 peptide binding to FLAG-AF9. inhibition, % at 10 µM. 350,000 compounds, 0.47% hits. AID 651704;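 active = every replicate reaching a set inhibition limit, whatever the replicate mean, cut at about 25% in these data; inconclusive = mean inhibition reaches that limit but some replicates miss it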;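 note: 0% = plate neutral control median and 100% = total signal loss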
Target sequence (P42568 whole entry, looked up): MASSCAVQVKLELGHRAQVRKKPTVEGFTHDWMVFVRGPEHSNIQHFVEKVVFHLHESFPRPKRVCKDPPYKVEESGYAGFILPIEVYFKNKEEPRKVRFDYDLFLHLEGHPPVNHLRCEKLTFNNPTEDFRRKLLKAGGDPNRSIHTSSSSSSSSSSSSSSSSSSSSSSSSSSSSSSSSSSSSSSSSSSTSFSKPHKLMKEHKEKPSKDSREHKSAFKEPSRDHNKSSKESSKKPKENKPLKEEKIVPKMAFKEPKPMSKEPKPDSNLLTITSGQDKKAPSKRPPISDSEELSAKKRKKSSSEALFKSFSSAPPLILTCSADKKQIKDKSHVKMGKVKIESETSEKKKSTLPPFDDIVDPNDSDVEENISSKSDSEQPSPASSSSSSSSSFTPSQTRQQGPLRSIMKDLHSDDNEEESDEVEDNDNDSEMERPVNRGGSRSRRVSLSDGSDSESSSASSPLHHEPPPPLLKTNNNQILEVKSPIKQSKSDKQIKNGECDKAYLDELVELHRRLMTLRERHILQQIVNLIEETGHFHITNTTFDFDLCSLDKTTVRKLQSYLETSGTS
The depositor's hits bear a star. An excerpt weighted towards active compounds, which were near 3.7% of everything screened.

How did CC(C)n1nnnc1C1c2ccccc2C(=O)N1CCc1ccccc1F (stereo not drawn) do in these assays?
Ecoli rRNA inh: 17; Wnt bcat act: 1; AF4-AF9 inh: 1

What do the screens show for `CC(C)CNC(=O)COC(=O)c1c2c(nc3ccccc13)/C(=C\c1cccs1)CC2`?
Ecoli rRNA inh: 24; Wnt bcat act: 16; MITF TRPM1 HTS: 12; esBAF inh: 55*; AF4-AF9 inh: -1

Results for COc1cccc(-c2cc3nc(Nc4ccc(OC)c(OC)c4)n(C)c(=O)c3s2)c1 ?
Ecoli rRNA inh: -6; Wnt bcat act: 0; esBAF inh: 53*; AF4-AF9 inh: 3

How did COc1ccc(NC(=O)CSCC(=O)Nc2ccc(C)c(S(=O)(=O)N3CCCCCC3)c2)cc1 do in these assays?
Ecoli rRNA inh: -35*; Wnt bcat act: -2; MITF TRPM1 HTS: -16; esBAF inh: -1; AF4-AF9 inh: 0

How did CC1CCN(C(=O)CN2C(=O)c3ccccc3S2(=O)=O)CC1 do in these assays?
Wnt bcat act: 48*; MITF TRPM1 HTS: -7; esBAF inh: -32

What do the screens show for `O=C(CSc1ccc(-c2ccc(Cl)cc2)nn1)N1CCCc2ccccc21`?
Ecoli rRNA inh: -20; Wnt bcat act: -3; MITF TRPM1 HTS: -6; AF4-AF9 inh: 3

What do the screens show for `Cc1ccc2[nH]c(C(=O)N3CCN(C=O)CC3)cc2c1`?
Ecoli rRNA inh: 0; Wnt bcat act: 1; MITF TRPM1 HTS: 1; esBAF inh: 3; AF4-AF9 inh: -3

What do the screens show for `CC(=O)/C(=N/Nc1ccccc1[N+](=O)[O-])N1CCCc2ccccc21`?
Ecoli rRNA inh: -28*; Wnt bcat act: -1; AF4-AF9 inh: 22

Results for c1csc(-c2ccc3ccccc3n2)c1 ?
Wnt bcat act: 20; MITF TRPM1 HTS: 59; esBAF inh: 43*

Results for COc1ccc(-n2nnnc2SCC(=O)N2CCOCC2)cc1 ?
Ecoli rRNA inh: 6; Wnt bcat act: 0; MITF TRPM1 HTS: -8; esBAF inh: 3; AF4-AF9 inh: -2

Results for C[C@H]1CN([C@@H](C)CO)C(=O)c2cc(NC(=O)Nc3ccc(F)cc3)ccc2O[C@@H]1CN(C)Cc1ccc(C(=O)O)cc1 ?
Ecoli rRNA inh: 1; esBAF inh: 2; AF4-AF9 inh: -3

Results for CCCOc1ccc(C(=O)Nc2ccccc2[N+](=O)[O-])cc1 ?
MITF TRPM1 HTS: 58; esBAF inh: 64*

What do the screens show for `COc1ccc2c(c1)c1c(c(=O)n(-c3ccc(C)cc3)c(=O)n1CC(=O)NCC1CCCO1)n2C` (stereo not drawn)?
Ecoli rRNA inh: 4; Wnt bcat act: -2; esBAF inh: 6; AF4-AF9 inh: -6

Results for O=C(Nc1ccccc1C(F)(F)F)Nc1cccc2ccccc12 ?
MITF TRPM1 HTS: -4; esBAF inh: -1

Results for Cc1ccc(-c2csc(N)n2)cc1 ?
Ecoli rRNA inh: -19; Wnt bcat act: -3; MITF TRPM1 HTS: 52; esBAF inh: 43*; AF4-AF9 inh: 4

Results for O=C(N/N=C/c1ccccc1C(=O)O)c1cccc(S(=O)(=O)Nc2cc(Cl)ccc2Cl)c1 ?
Ecoli rRNA inh: -19*; Wnt bcat act: 1; MITF TRPM1 HTS: 4; esBAF inh: -7; AF4-AF9 inh: -1

What do the screens show for `Cc1ccc(/C=C(\C#N)c2nc3ccccc3[nH]2)s1`?
MITF TRPM1 HTS: 50; esBAF inh: 98*

Results for Cc1ccc2[nH]c(C(=O)N3CCCC(Nc4ccc(F)cc4)C3)cc2c1 (stereo not drawn) ?
Ecoli rRNA inh: -34*; Wnt bcat act: -1; MITF TRPM1 HTS: 2; esBAF inh: -3; AF4-AF9 inh: -1

Results for CCOc1cc(/C=N/NC(=O)CSc2nnc(C)s2)ccc1OCc1ccccc1Cl ?
Ecoli rRNA inh: 16; Wnt bcat act: 52*; MITF TRPM1 HTS: -3; AF4-AF9 inh: 0

What do the screens show for `Cc1nc2ccc(S(=O)(=O)Nc3cc(-c4nc5cccnc5s4)ccc3C)cc2s1`?
Ecoli rRNA inh: -11; Wnt bcat act: 18; esBAF inh: 61*; AF4-AF9 inh: -4

How did COC(=O)C1=C(C)N(Cc2ccccc2C(F)(F)F)C(=NCc2ccc(C(F)(F)F)cc2)NC1c1cccc(C(F)(F)F)c1 (stereo not drawn) do in these assays?
Ecoli rRNA inh: 2; Wnt bcat act: -18; AF4-AF9 inh: -1

How did CC1Oc2ccccc2C=C1/C=N/NC(=O)c1ccccc1 (stereo not drawn) do in these assays?
Wnt bcat act: 37*; MITF TRPM1 HTS: 89*

How did O=S(=O)(c1ccc(F)cc1)N1CCCCN2[C@@H](CO)[C@@H](c3ccc(C#CC4CC4)cc3)[C@@H]2C1 do in these assays?
Ecoli rRNA inh: -42; esBAF inh: -2; AF4-AF9 inh: 1

What do the screens show for `CCN1CCN(C(c2ccc(C(F)(F)F)cc2)c2ccc3cccnc3c2O)CC1` (stereo not drawn)?
Ecoli rRNA inh: -56; Wnt bcat act: 3; MITF TRPM1 HTS: -52; esBAF inh: 1; AF4-AF9 inh: 85*

Results for COc1cc(NC(=S)Nc2ncccc2C)cc(OC)c1OC ?
Ecoli rRNA inh: -21*; Wnt bcat act: 29; MITF TRPM1 HTS: 24; esBAF inh: 31; AF4-AF9 inh: 4

Results for N#Cc1ccc(-c2ccc([C@@H]3[C@H](CO)N4CCCCN(C(=O)Nc5ccc(F)cc5)C[C@@H]34)cc2)cc1 ?
Ecoli rRNA inh: -59; esBAF inh: -9; AF4-AF9 inh: -4

How did CCCc1ccc(-c2cc(NC(=O)CSc3n[nH]c(N)n3)n(-c3ccccc3)n2)cc1 do in these assays?
MITF TRPM1 HTS: inconclusive; esBAF inh: 64*

What do the screens show for `O/N=C/c1ccccc1OCc1ccccc1Cl`?
MITF TRPM1 HTS: 7; esBAF inh: 8

What do the screens show for `C=CCS(=O)(=O)c1cccc2cccnc12`?
Ecoli rRNA inh: 24; Wnt bcat act: -3; MITF TRPM1 HTS: 3; AF4-AF9 inh: -2

How did COC(=O)c1sccc1S(=O)(=O)NC(C)c1cnn(-c2ccc(OC)cc2)c1C (stereo not drawn) do in these assays?
Ecoli rRNA inh: -21; Wnt bcat act: 5; MITF TRPM1 HTS: 18; AF4-AF9 inh: 3

How did Cc1cc(N(C)C)ccc1N=Nc1ccc(N)cc1 do in these assays?
Ecoli rRNA inh: -51*; Wnt bcat act: 2; AF4-AF9 inh: 23

Results for COC(=O)/C(=N/Nc1ccccc1)N1CCCc2ccccc21 ?
Ecoli rRNA inh: -6; Wnt bcat act: 0; MITF TRPM1 HTS: -5; AF4-AF9 inh: 37*

How did C[C@H]1[C@@H](c2ccccc2)Oc2ccc(Cl)cc2S(=O)(=O)N1Cc1ccc(Cl)cc1 do in these assays?
Ecoli rRNA inh: 1; Wnt bcat act: 0; AF4-AF9 inh: -1

How did Cc1cc(/C=C(\C#N)c2nc3ccccc3[nH]2)c(C)n1C do in these assays?
Wnt bcat act: 84*; MITF TRPM1 HTS: 63

Results for CCCN1CCCCC(NC(=O)c2ccccc2OC)C1=O (stereo not drawn) ?
Ecoli rRNA inh: 0; Wnt bcat act: -2

How did Cc1ccc(/C=C/C(=O)Nc2ccc([N+](=O)[O-])cc2)o1 do in these assays?
Ecoli rRNA inh: 6; Wnt bcat act: 10; MITF TRPM1 HTS: 56; esBAF inh: 64*; AF4-AF9 inh: -39
